Structures are written as SMILES.

The assay has as its target T1, Aspartate--tRNA(Asp/Asn) ligase (Mycobacterium tuberculosis (strain ATCC 25618 / H37Rv)) (UniProt P9WFW3).
T1 sequence (whole entry): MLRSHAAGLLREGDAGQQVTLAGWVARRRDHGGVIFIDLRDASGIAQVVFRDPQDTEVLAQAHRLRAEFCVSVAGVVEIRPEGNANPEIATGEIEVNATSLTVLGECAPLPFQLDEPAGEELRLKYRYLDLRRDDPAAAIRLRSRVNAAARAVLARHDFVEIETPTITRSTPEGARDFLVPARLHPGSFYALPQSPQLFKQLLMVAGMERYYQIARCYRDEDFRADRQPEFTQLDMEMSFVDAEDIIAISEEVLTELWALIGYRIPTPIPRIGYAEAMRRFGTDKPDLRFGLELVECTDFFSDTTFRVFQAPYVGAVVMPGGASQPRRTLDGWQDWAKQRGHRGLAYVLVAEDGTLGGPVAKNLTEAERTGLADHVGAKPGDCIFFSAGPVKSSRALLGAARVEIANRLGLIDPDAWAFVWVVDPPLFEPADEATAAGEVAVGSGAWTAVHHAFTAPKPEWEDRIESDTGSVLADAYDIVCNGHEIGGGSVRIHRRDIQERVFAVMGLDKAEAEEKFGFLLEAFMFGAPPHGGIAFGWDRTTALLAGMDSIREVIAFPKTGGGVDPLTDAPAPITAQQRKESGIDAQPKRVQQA
Nature of the assay: Assay for Asp RNA synthetase-1 from Mycobacterium tuberculosis. The arrangement: scale not given: in the data most compounds retested in dose-response had high values. The following applies: 30 µM. It counts as functional.
Consider `Cc1ccccc1CS(=O)(=O)NCCCN1CCCCC1`, for which the Percent Effect is -2.17%.
Under `Cc1cnn(C2CN(CC(O)c3ccc(F)cc3)C2)c1` (stereo not given) stands -2.19%; under `O=C1N(Cc2ccc(F)c(F)c2)CCCC12CCN(C1CCSCC1)C2` (stereo not given), -5.55%.
For the molecule `O=C(O)c1csc(S(=O)(=O)N2CCCc3ccc(F)cc32)c1`, the Percent Effect was determined as 1.9%.
Under `COCCc1noc(CN(C)C2CCCN(c3ccc(C)nn3)C2)n1` (stereo not given) stands 0.172%; under `CCn1nc(C)c(CNC(=O)c2cn(CCC3CCCCN3)nn2)c1C` (stereo not given), 0.0575%.
Under `CC(C)c1nccn1CCCNC(=O)c1ccc(N(C)C)nc1` stands -2.17%; under `Cc1ccc(CN2CCN(CC3CC3)[C@@H]3CS(=O)(=O)C[C@@H]32)cc1C`, -3.05%.
For `CCN(CC)c1ccc(-c2nc(-c3cccc(OC)c3OC)no2)cn1` the value was -4.22%.
Regarding `CSCC(=O)N1CCCC1c1noc(C2CC2)n1` (stereo not given), the Percent Effect turned out to be 0.839%.
Turning to `Cc1cccc(CN2C[C@H]3OC(=O)N(CCCN4CCOCC4)[C@H]3C2)n1`, the Percent Effect was -2.42%.
For `COc1cccc(S(=O)(=O)CCN2CCCN(C(C)=O)CC2)c1` the value was -1.55%; for `COc1cccc(Cc2nnc(SC3CCOC3=O)o2)c1` (stereo not given), -2.01%; for `c1nc(N2CCCCC2Cn2cncn2)c2ccsc2n1` (stereo not given), -0.379%.
For `Cn1ccnc1SCc1nc(C(C)(C)NC(=O)OC(C)(C)C)no1` the value was -0.333%; for `O=C(O)C(c1ccc2c(c1)OCCO2)N1CCCCCC1` (stereo not given), -3.23%.
For `c1ccc(OCCN2CCCC(c3noc(C4CC4)n3)C2)cc1` (stereo not given), the Percent Effect was -0.885%.
Under `CN(C)CCn1c(=O)oc2ccc(NC(=O)CC(C)(C)C)cc21` stands 0.793%; under `O=C(NCCc1csc(N2CCCC2)n1)N(C1CCCC1)C1CC1`, 4.33%; under `Cc1cnn(C2CN(Cc3ccc4c(c3)OCCO4)C2)c1`, 2.19%.
On to `CCC(=O)NCC(=O)NCc1cc(Br)ccc1OC(F)F`, for which the Percent Effect is -1.92%.
Under `COc1ccc(-n2cnnc2SCCC#N)cn1` stands -0.885%; under `Cc1nn(C)c(Cl)c1C1CCCN1c1ncnc2sccc12` (stereo not given), -2.03%.
Under `COc1cccc(S(=O)(=O)CCN2CCCCC2)c1` stands 3.32%.
Under `Cc1cc(C(=O)NC2CCCN(c3ccccc3)C2=O)on1` (stereo not given) stands 0.287%; under `COc1cccc(CN(C)C(=O)CN2CCN(c3nccn3C)CC2)c1`, 2.95%.
On to `Cc1ccc(C2COCCN2C(=O)c2ccc(N(C)C)cc2)o1` (stereo not given), for which the Percent Effect was -0.816%.
Take `CN(CCO)Cc1nnc(C2CCN(C(=O)C(C)(C)C)CC2)n1C`: the Percent Effect was 3.14%.
For `O=C(NCCCc1ccncc1)C1CCCN(Cc2ccco2)C1` (stereo not given) the value was 2.17%; for `CN1CCCC(CNC(=O)N2CCN(Cc3ccon3)CC2)C1` (stereo not given), -6.42%; for `Cc1nn(C)cc1CNC(=O)c1cn(CCC2CCCCN2)nn1` (stereo not given), -2.13%.
Under `CS(=O)(=O)NCC(=O)NC1CCc2nccn2C1` (stereo not given) stands 2.91%; under `Cc1cc(C)nc(N2Cc3cnn(Cc4ccc(F)cc4)c3C2)n1`, -2.29%; under `Cc1ccsc1CNC(=O)NC1CCCc2c1cnn2CCO` (stereo not given), -1.99%.
Under `CCCC(=O)NCc1cc(Br)c(OC)c(OC)c1` stands -0.862%.
Turning to `COc1cccc(-c2noc(-c3ccc(NCC4CC4)nc3)n2)c1OC`, the Percent Effect was -3.57%.
Under `COC(=O)CCN1CCCC1c1ccccc1Cl` (stereo not given) stands 2.1%; under `CC(C)Nc1ncc(CN2C[C@@H](CN3CCC(O)CC3)[C@@H](CO)C2)cn1`, -1.99%; under `CCS(=O)(=O)N1CCC(c2nnc(CN3CCOCC3)n2C)CC1`, -1.39%.
For `CCOc1ncccc1CNC(=O)N1CCCC1c1cc(C)no1` (stereo not given) the value was -2.06%.
